Screening data (PubChem BioAssay)
T cruzi growth-1 = blocks T. cruzi growth in NIH3T3 culture; T. cruzi beta-gal in NIH3T3, GalScreen luminescence, 90 h; inhibition, % at 8.34 µM; 77,000 compounds, 5.9% hits;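 active = mean inhibition above about 93%, with at least 55% of replicates each passing it, limit read from the data, passing the limit was not always enough; inconclusive = only one of those two conditions holds; inactive = neither condition holds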
C diff HTS = inhibitors of Clostridium difficile growth | growth activity, negative = inhibition, % at 16 µg/mL (by protocol) | Clostridium difficile clinical isolate growth, OD600, 24 h; stronger effect = lower value | 86,000 compounds, 0.25% hits;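 active = mean growth activity at or below -80% and every replicate also at or below -80%; inconclusive = mean at or below -80% but some replicate above -80%; inactive = mean growth activity above -80%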;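 note: 0% = DMSO wells and -100% = levofloxacin 16 µg/mL wells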
T cruzi growth-2 = blocks T. cruzi growth in NIH3T3 host cells. shares compounds with T cruzi growth-1. T. cruzi beta-gal in NIH3T3, GalScreen luminescence, 90 h. inhibition, % at 8.35 µM. 5,600 compounds, 72% hits. AID 651739;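 active = mean replicate inhibition above about 95% and at least 55% of replicates individually reaching it, limit read from the data; inconclusive = only one of the two criteria is met; inactive = neither criterion is met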
T cruzi growth-3 = blocks T. cruzi growth in NIH3T3 host cells; shares compounds with T cruzi growth-1; T. cruzi beta-gal in NIH3T3, GalScreen luminescence, 90 h; inhibition, % at 2.09 µM; 5,600 compounds, 21% hits; AID 651740;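 active = mean inhibition above about 95%, with at least 55% of replicates also reaching it, limit read from the data; inconclusive = meets just one of the two conditions; inactive = meets neither condition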;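 note: plate controls were neutral control median for no effect and positive control median for full effect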
NIH3T3 tox = kills mouse NIH/3T3 fibroblasts | shares compounds with T cruzi growth-1 | cytotoxicity (signal decrease), % at 8.35 µM | NIH/3T3 viability, CellTiter-Glo ATP luminescence, 90 h | 5,600 compounds, 14% hits;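 active = mean signal decrease across replicates above about 35% based on untreated-well scatter, with enough replicates individually passing, limit read from the data; inconclusive = no rule stated though some were filed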;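 note: 0% = median of neutral control wells and 100% = median of positive control wells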
NIH3T3 tox 2 = NIH/3T3 (mouse) viability loss; shares compounds with T cruzi growth-1; inhibition, % at 24.9 µM; 5,600 compounds, 56% hits; NIH/3T3 viability, CellTiter-Glo ATP luminescence, 90 h;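 active = mean loss of cell viability signal at or above a set limit, and enough replicates individually reaching it; inconclusive = meets only the mean limit or only the replicate share; inactive = meets neither condition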;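 note: 0% = median of neutral control wells and 100% = median of positive control wells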
Numbers without * were called inactive; u = inconclusive; x = no result shown; ! = repeats disagree. Shown is part of a subset that was picked to be rich in hits.

SMILES	T cruzi growth-1	C diff HTS	T cruzi growth-2	T cruzi growth-3	NIH3T3 tox	NIH3T3 tox 2
CN(C)CC(=O)N1[C@@H](C#N)[C@H](c2ccc(C#CC3CC3)cc2)[C@@H]1CO	96.4*	-0.2	96.8*	44.9	-19.5	-9.8
COc1ccc(-c2cnc3c(c2)C(=O)N([C@@H](C)CO)C[C@H](C)[C@@H](CN(C)C)O3)cc1	-21.9	0.0	x	x	x	x
COc1ccc(NC(=O)N(C)C[C@@H]2OCCCC[C@H](C)Oc3ccc(NC(=O)C4CCCCC4)cc3C(=O)N([C@@H](C)CO)C[C@@H]2C)cc1	46.2	2.6	x	x	x	x
C[C@@H]1CN([C@H](C)CO)C(=O)c2cc(NS(=O)(=O)c3cccs3)ccc2O[C@H]1CN(C)Cc1ccc(Oc2ccccc2)cc1	9.5	x	x	x	x	x
C[C@H](CO)N1C[C@H](C)[C@H](CN(C)Cc2ccccn2)Oc2cc(C#C[C@@H](C)O)ccc2S1(=O)=O	-10.2	8.2	x	x	x	x
COc1ccc(S(=O)(=O)N(C)C[C@@H]2Oc3c(NC(=O)Nc4cccc5ccccc45)cccc3C(=O)N([C@@H](C)CO)C[C@@H]2C)cc1	109.0*	6.7	32.6	-16.0	-4.2	48.9*
COc1cccc(C#Cc2cnc3c(c2)C(=O)N([C@H](C)CO)C[C@@H](C)[C@H](CN(C)C(=O)C2CCCCC2)O3)c1	98.5	22.0	x	x	x	x
C[C@@H]1CCCCO[C@@H](CN(C)S(=O)(=O)c2ccc(F)cc2)[C@H](C)CN([C@@H](C)CO)C(=O)c2cc(NC(=O)Nc3ccc(C(F)(F)F)cc3)ccc2O1	100.0*	x	109.2*	113.6*	-8.0	12.4
COc1cccc(C(=O)Nc2ccc3c(c2)OC[C@@H](C)NC[C@@H](C)[C@@H](OC)CN(C)C3=O)c1	-25.1	x	x	x	x	x
C[C@@H](O)C#Cc1ccc2c(c1)O[C@H](CN(C)Cc1ccccn1)[C@@H](C)CN([C@@H](C)CO)S2(=O)=O	11.5	-2.4	x	x	x	x
C[C@H](CO)N1C[C@H](C)[C@H](CN(C)Cc2ccccn2)Oc2cc(C#CCN(C)C)ccc2S1(=O)=O	89.0	-3.0	x	x	x	x
C[C@@H]1CN([C@H](C)CO)S(=O)(=O)c2ccc(Br)cc2O[C@H]1CN(C)S(=O)(=O)c1ccc(F)cc1	96.6*	5.5	113.3*	38.0	23.5	61.2*
C[C@@H]1CCCCO[C@@H](CN(C)S(=O)(=O)c2ccccc2)[C@H](C)CN([C@H](C)CO)C(=O)c2cc(NC(=O)Nc3ccc(F)cc3)ccc2O1	99.4*	-0.7	107.7*	87.7	20.1	11.3
Cc1ccc(S(=O)(=O)N(C)C[C@H]2Oc3c(NC(=O)Nc4cccc5ccccc45)cccc3C(=O)N([C@H](C)CO)C[C@H]2C)cc1	x	-2.9	x	x	x	x
C[C@H]1CCCCO[C@@H](CN(C)C(=O)CCC(F)(F)F)[C@@H](C)CN([C@@H](C)CO)C(=O)c2cc(NC(=O)c3ccccc3)ccc2O1	-1.6	-3.7	x	x	x	x
C/C=C/c1ccc2c(c1)O[C@H](CN(C)Cc1cccc(F)c1)[C@@H](C)CN([C@@H](C)CO)S2(=O)=O	x	28.0	x	x	x	x
C[C@H](CO)N1C[C@H](C)[C@H](CN(C)Cc2ccc(Cl)c(Cl)c2)Oc2c(NC(=O)Nc3ccc(C(F)(F)F)cc3)cccc2C1=O	127.8*	51.7	104.7*	100.9*	7.0	98.4*
COCC(=O)N1CC[C@@H]2[C@H]1c1cc(-c3cccc(F)c3)ccc1N(C)[C@@H]2CO	102.7*	-4.4	103.1*	33.9	7.1	10.6
C[C@@H]1CN([C@H](C)CO)S(=O)(=O)c2ccc(C3=CCCCC3)cc2O[C@@H]1CN(C)Cc1cccnc1	x	-9.3	x	x	x	x
Cc1noc(C)c1NC(=O)N1C[C@H](O)COC[C@H]2O[C@H](CC(=O)NCC3CC3)CC[C@@H]21	-46.8	-3.6	x	x	x	x
COc1ccccc1S(=O)(=O)N(C)C[C@H]1Oc2ncc(Br)cc2C(=O)N([C@@H](C)CO)C[C@H]1C	x	-4.5	x	x	x	x
COc1cccc(S(=O)(=O)N(C)C[C@H]2Oc3cc(C#CCC(C)C)ccc3S(=O)(=O)N([C@H](C)CO)C[C@H]2C)c1	u	13.9	97.4*	115.2*	28.6	74.2*
OC[C@H]1[C@H](c2ccc(-c3ccccc3F)cc2)[C@@H]2CN(Cc3ccncc3)CCCCN12	105.7*	-7.9	101.2*	74.2	30.0	102.7*
COc1ccc2c3c([nH]c2c1)[C@H](CO)NCC31CN(C(=O)C2CC2)C1	x	3.2	x	x	x	x
O=C(NC1CCCC1)N1CCCCN2[C@H](CO)[C@H](c3ccc(-c4ccccc4)cc3)[C@H]2C1	104.0*	2.8	84.4	86.2	2.5	103.6*
SMILES	T cruzi growth-1	C diff HTS	T cruzi growth-2	T cruzi growth-3	NIH3T3 tox	NIH3T3 tox 2
O=C(C[C@H]1CC[C@H]2[C@@H](COC[C@H](O)CN2Cc2ccccc2F)O1)NCc1ccccc1F	35.0	5.3	x	x	x	x
CC(C)N(C[C@@H]1[C@H](c2ccccc2)[C@@H](CO)N1S(C)(=O)=O)C(=O)CN(C)C	-22.2	2.4	x	x	x	x
C[C@@H]1CN([C@H](C)CO)C(=O)c2cc(/C=C/c3ccccc3)cnc2O[C@H]1CN(C)C(=O)c1cccnc1	-36.7	-0.3	x	x	x	x
C[C@@H]1CN([C@@H](C)CO)C(=O)c2cc(NC(=O)Nc3cccc4ccccc34)ccc2O[C@@H](C)CCCCO[C@H]1CN(C)Cc1ccc2c(c1)OCO2	120.7*	x	105.6*	91.1	26.1	105.2*
CN(C)CC(=O)N1CCCCN2[C@@H](CO)[C@@H](c3ccc(-c4cccnc4)cc3)[C@@H]2C1	u	6.0	u	29.5	3.0	-0.7
C/C=C/c1cnc2c(c1)C(=O)N([C@@H](C)CO)C[C@H](C)[C@H](CN(C)Cc1ccc3c(c1)OCO3)O2	x	-1.8	x	x	x	x
C[C@H](CO)N1C[C@H](C)[C@@H](CN(C)S(=O)(=O)c2ccc(F)cc2)OCCCC[C@H](C)Oc2ccc(NC(=O)Nc3ccc(C(F)(F)F)cc3)cc2C1=O	87.7	x	x	x	x	x
CCNC(=O)[C@H]1[C@H](CO)[C@H]2Cn3c(ccc(-c4cncnc4)c3=O)[C@H]2N1C(=O)c1ccccc1F	-1.5	-1.7	x	x	x	x
C[C@H](CO)N1C[C@H](C)[C@H](CN(C)C(=O)Nc2ccc(-c3ccccc3)cc2)OCc2ccccc2-c2c(n(C)c3ccccc23)C1=O	x	3.1	x	x	x	x
C[C@H](CO)N1C[C@H](C)[C@@H](CN(C)C(=O)C2CC2)Oc2cc(C#Cc3ccncc3)ccc2S1(=O)=O	123.4*	x	-15.4	16.6	-10.0	61.6*
O=S(=O)(c1ccc(F)cc1)N1CCCCN2[C@H](CO)[C@@H](c3ccc(-c4ccccc4)cc3)[C@@H]2C1	64.0	8.0	x	x	x	x
O=C(C[C@@H]1C[C@@H]2c3cc(NS(=O)(=O)c4ccc(F)cc4)ccc3O[C@@H]2[C@@H](CO)O1)N1CCc2ccccc2C1	114.6*	-7.6	99.6*	13.1	15.9	13.2
